Results: PubChem BioAssay AID720530 (The Scripps Research Institute Molecular Screening Center, 2013)
Screen size: about 1,000 compounds; about 260 (26%) were called active. The list is a sample of the results. Values without a mark were called inactive. No stated cut-off is given here; in the data, active means inhibition above about 21%; inactive means the rest.

Target: E3 ubiquitin-protein ligase UHRF1 (Homo sapiens) (UniProt Q96T88)
Assay: UHRF1 methylated DNA binding inhibitors, counter-screen for MBD2 inhibitor project, biochemical, TR-FRET, human UHRF1 (AID 720530);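 further: UHRF1 SRA domain binding a labeled hemimethylated CpG hairpin DNA; 0% = vehicle only and 100% = reference inhibitor with vehicle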
Details: UHRF1 binding to methylated oligonucleotide, at 4.4 µM, hits give high values

Sequence of E3 ubiquitin-protein ligase UHRF1 (Homo sapiens) (Q96T88 whole entry, looked up, the tested form may be a part): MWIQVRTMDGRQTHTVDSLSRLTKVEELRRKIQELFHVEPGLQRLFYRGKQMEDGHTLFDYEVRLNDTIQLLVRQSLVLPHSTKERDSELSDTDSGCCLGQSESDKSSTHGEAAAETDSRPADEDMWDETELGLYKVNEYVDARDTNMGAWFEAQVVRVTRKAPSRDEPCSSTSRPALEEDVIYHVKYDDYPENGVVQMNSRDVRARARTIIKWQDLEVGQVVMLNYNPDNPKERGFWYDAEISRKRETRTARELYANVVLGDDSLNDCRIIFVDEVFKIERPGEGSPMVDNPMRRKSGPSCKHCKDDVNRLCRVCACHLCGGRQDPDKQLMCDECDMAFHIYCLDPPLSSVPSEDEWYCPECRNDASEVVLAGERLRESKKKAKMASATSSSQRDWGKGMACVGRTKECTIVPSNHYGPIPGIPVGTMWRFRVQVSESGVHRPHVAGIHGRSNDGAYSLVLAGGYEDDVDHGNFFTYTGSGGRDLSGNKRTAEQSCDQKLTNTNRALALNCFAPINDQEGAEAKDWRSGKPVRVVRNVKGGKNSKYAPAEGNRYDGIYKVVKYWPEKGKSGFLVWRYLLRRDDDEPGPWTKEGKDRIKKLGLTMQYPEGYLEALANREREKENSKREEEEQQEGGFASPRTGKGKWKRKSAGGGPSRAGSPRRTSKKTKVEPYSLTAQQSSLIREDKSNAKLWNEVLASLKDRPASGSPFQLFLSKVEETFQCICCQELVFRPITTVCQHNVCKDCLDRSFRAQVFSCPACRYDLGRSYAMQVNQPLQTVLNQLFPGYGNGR

Row | Structure (SMILES) | inhibition
1 | Cc1cc(/C=C2/C(=O)NC(=O)N(Cc3ccco3)C2=O)c(C)n1-c1ccc(C(=O)O)cc1 | 15.7%
2 | COc1ccc(N2C(=O)/C(=C/c3ccco3)C(=O)NC2=S)cc1 | 97.2% (active)
3 | O=C1NC(=O)N(Cc2ccco2)C(=O)/C1=C\c1ccc(-c2ccc(F)cc2)o1 | 12.8%
